Screens (PubChem)
Pf Dd2 inh: qHTS Primary assay for Inhibitors of Plasmodium falciparum Dd2 growth in vitro. 4.3% of 120,000 active. Potency, µM (series often up to 28.9 µM), usual class: inhibitors. P. falciparum Dd2 growth, SYBR Green, 72 h; active means well fitted inhibition curve with a large enough effect; further: nearly all actives have a fitted effect of over 65% in size
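Readout: SYBR Green fluorescence, 485 nm excitation, 535 nm emission, after ~16 h lysis at 37C. Before that, Dd2-infected red cells (2.5% hematocrit) grew 72 h with compound, 29 uM top final concentration.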
Large screens that a line does not name were inactive. Many of the other results were omitted from the sample, so hits are more common in it than they were.

CC(C)c1cnc(C2CCCN(C(=O)OC(C)(C)C)C2)[nH]1 (stereo not given)	Pf Dd2 inh 11µM
CCN(CC)CCCNC(=O)Cn1ncc2c3ccccc3n(Cc3ccccc3)c2c1=O	none
O=C(C1CCCCC1)N(Cc1cccnc1)c1nc2ccc(Cl)cc2s1	Pf Dd2 inh 3.2µM
CCNC(=O)NC[C@H]1O[C@H](Cc2cc(-c3ccccc3)on2)CC[C@@H]1O	none
COc1ccc(NC(=O)N2CCCCC2c2nc(-c3cnccn3)n[nH]2)cc1 (stereo not given)	none
COc1cccc(NC(=O)C2N(C(C)C)C(=O)C23CCCC3)c1 (stereo not given)	none
CCc1ccc(S(=O)(=O)N2CCN(C3CCN(Cc4ccccn4)C3=O)CC2)cc1 (stereo not given)	none
COc1ccc(C(=O)N2CCCC3(C2)Nc2cccnc2NC3=NCc2ccccc2)cc1 (stereo not given)	none
CC(=O)N1CCC(NC[C@H]2O[C@@H]3C[C@@H](CC(=O)NC(C)C)O[C@@H]3[C@@H]2O)CC1	none
Cc1noc(C)c1CCC(=O)N1CCCn2nc(C(O)CO)cc2C1 (stereo not given)	none
CC(C)Cc1nc2nccc(-c3ccccc3)n2n1	none
Cc1cccc(OCC(=O)N2[C@@H]3CC[C@H]2CC(NC(=O)c2ccncc2)C3)c1 (stereo not given in full)	none
CC(C)c1ccccc1OCC(=O)c1ccc2c(c1)N(CC(=O)N1CCOCC1)C(=O)CO2	none
Cn1c(CNC(=O)CCc2ccnc(N3CCCC3)c2)nc2ccccc21	none
CCC1CCCCN1C(=O)CSc1nc2c([nH]c3ccccc32)c(=O)n1-c1ccc(OC)cc1 (stereo not given)	Pf Dd2 inh 13µM
O=C(C1CC(=O)N(c2n[nH]c3cccc(F)c23)C1)N1CCc2ccccc2C1 (stereo not given)	none
Cc1cc(CN2CCOc3c(O)cc(-c4ccccc4C)cc3C2)on1	none
Cc1cc(C(=O)N2CCC(N3C[C@H](O)C[C@H]3C(=O)NC3CCCCC3)CC2)nn1C	none
COc1ccc(C(=O)N2CCN3C(=O)c4cc(-c5ccc(Cl)cc5)ccc4NC(=O)[C@@H]3C2)cc1	Pf Dd2 inh 6.3µM
Cc1ccc(C)c(NC(=O)Cn2nc3n(c2=O)CCCC3)c1	none
COc1cccc(CN2CCOc3ccc(C(=O)NCc4ccc(C)cc4)cc3C2)c1	none
O=C(Nc1ccc(Br)cc1)c1cnc(-c2ccc(F)cc2)nc1-c1ccncc1	none
Cc1ccc(C)c(N2CCN(S(=O)(=O)c3cc(Br)cc4c3N(C(=O)C3CC3)CC4)CC2)c1	none
O=C(Cc1cccnc1)N1CCC(N2CC(OCC3CC3)C23CCCCC3)CC1 (stereo not given)	Pf Dd2 inh 7.9µM
CNC(=O)[C@@H]1C[C@@H](O)CN1C1CCN(C(=O)c2nn(C)c3ccccc23)CC1	none
COc1ccc(-c2c3c(nc4sc(C(=O)Nc5ccc(Cl)cc5)c(N)c24)CC(C)(C)CC3=O)cc1	Pf Dd2 inh 0.063µM
CCCn1cc(C2CCN(S(=O)(=O)c3c(C)c(C)cc(C)c3C)CC2)c2ccccc21	Pf Dd2 inh 10µM
CN(CC1CCOCC1)C(=O)NC1CCCC1	none
Cc1[nH]cnc1CN1CCCC(C(=O)Nc2ccc(-c3cccc(F)c3)cc2)C1 (stereo not given)	Pf Dd2 inh 10µM
CNC(=O)C1(N2CCC[C@H]2C(=O)N2CCCCCC2)COC1	none
CCOc1ccc(CC(=O)NCCc2csc(-c3ccc(Cl)cc3)n2)cc1	none
Cc1noc(-c2ccc3c(c2)OCO3)c1C(=O)NCc1cc(F)cc(F)c1	none
COc1ccc(CN2CC[C@H]3COC(=O)N3c3ccc(OC)cc3C2)cc1	none
Cc1cc(C)cc(Oc2coc3c(CN4CCN(C)CC4)c(O)ccc3c2=O)c1	none
COc1cccc(C(=O)Nc2ccc(S(=O)(=O)N(Cc3ccccc3)c3ccccc3)cc2)c1	none
Clc1ccc(CNC2(Cc3cc(COc4ccccc4)on3)COC2)cc1	none
COCc1noc([C@@H]2CN(Cc3cccc(Cl)c3F)C[C@H]2C(N)=O)n1	none
CC(C)c1nc2c(c(-c3ccc(O)cc3)n1)CCN(C(=O)c1ccc(F)cc1)CC2	none
CCOCCn1nc(C)cc1C(=O)N1CCC2(CC(=O)NC2=O)C1 (stereo not given)	none
CC(=O)Nc1ccccc1-c1nccc2c(=O)cc(N(C)C3CCOCC3)oc12	none
Cc1ccc(C)c(Nc2nn3c(=O)c4ccc(C(=O)NCc5ccccc5)cc4nc3s2)c1	none
O=C(CN1CCOCC1)N[C@@H]1CCOC[C@H]1Oc1ccc(C(=O)O)cc1	none
CCN(CC)C(=O)[C@@H]1CCCN1[C@@H](C(=O)NC)C1CC1	none
COC1CCC12CCN(C(=O)COc1ccccc1)CC2 (stereo not given)	none
COc1ncccc1-c1ccnc(-c2nnc(C)n2Cc2ccccc2)c1	none
COc1ccc(NC(=O)N[C@@H]2C=C[C@@H](c3c(C)nn(-c4ccc(C(C)C)cc4)c3C)C2)cc1	Pf Dd2 inh 11µM
NC(=O)COc1ccc(C(=O)N[C@@H]2CN(C(=O)Nc3cccc(C(F)(F)F)c3)CCC[C@H]2O)cc1	none
Cn1cccc1C(=O)N[C@@H]1CN(c2ncccn2)C[C@H]1CO	none
O=C(NCc1ccc(F)cc1)c1nc(-c2ccc(Cl)nc2)c2cnccn12	Pf Dd2 inh 7.9µM
COc1ccc(NC(=O)c2sc3nc4c(cc3c2N)CCCCCC4)cc1OC	none
O=C(Cc1ccc(F)cc1)NCc1nnc2c(-c3nc(C4CC4)no3)cccn12	none
COCc1nc2nc(-c3ccccc3)c(-c3ccc(O)c(F)c3)cc2n1C	none
O=[S+]1([O-])NC2(CCN(Cc3ccncc3)CC2)COc2ccccc21	none
F[C@@H]1CN(Cc2ccc(C(F)(F)F)cc2)C[C@@H]1OCc1nc2ccccc2[nH]1	none
COc1cccc(NC(=O)c2cc3c(N4CCCC4)nc(C)cn3n2)c1	none
O=C(c1ccccc1-c1ccccc1F)N(Cc1cccnc1)C1CC1	none
CCNC(=O)c1coc(COc2ccc3c(c2)C(c2cccc(F)c2)N(C(=O)C(C)C)CC3)n1 (stereo not given)	Pf Dd2 inh 0.71µM
C[S+](=O)([O-])c1ccc(-c2nc(C(=O)N3CCOCC3)n3ccncc23)cc1	Pf Dd2 inh 7.94µM
CCc1nn(-c2ccc(OC)cc2)c(Oc2ccccc2F)c1CCC(=O)NCC1CC1	none
CCCCN(C)S(=O)(=O)c1ccc(C(=O)Nc2sc3c(c2C(=O)OCC)CCN(C(C)C)C3)cc1	Pf Dd2 inh 6.3µM
CCN1C(=O)c2ccccc2Sc2ccc(NC(=O)N3CCN(c4cc(C)ccc4C)CC3)cc21	none
CCc1cccc(NC(=O)c2cc3c(=O)n(Cc4ccccc4)ccc3nc2C)c1	none
COc1ccccc1CN1CCC(n2cc[nH]c2=O)CC1	none
Cc1ccc2c(CNCc3cccc(Cl)c3)c(C(=O)O)n(Cc3ccc(F)cc3Cl)c2c1	none
COc1ccc(CNC(=O)C2CN(S(=O)(=O)C3CC3)CC23CCCCC3)c(OC)c1 (stereo not given)	none
CN(C)c1ncccc1CNC(=O)COc1ccccc1Cl	none
COc1ccc2c(CNCc3ccco3)c(C(=O)O)n(Cc3ccccc3)c2c1	none
CC1CCN(C(=O)CSc2nc3c([nH]c4ccccc43)c(=O)n2-c2ccccc2)CC1	none
Cc1ccccc1NC(=O)CN1C(=O)C(c2ccccc2)=NC12CCCCCC2	none
O=C(c1ccncc1)N1CCC(N2C(=O)C(OCC3CC3)C23CCCCC3)CC1 (stereo not given)	none
Cc1nc(-c2c3n(c(=O)n(CC(=O)Nc4cccc(Cl)c4C)c2=O)CCCC3)no1	none
Cc1ccsc1C(=O)Nc1ccc2c(N3CCCCC3)ncnc2c1	Pf Dd2 inh 11µM
CCc1ccc(NC(=O)CSc2nc(-c3ccccc3)c(C#N)c(=O)[nH]2)cc1	none
CN(C(=O)CN1C(=O)NC2(CCOCC2)C1=O)C1CCCCC1	none
COc1ccc(-c2nc(S(=O)(=O)c3ccccc3)c(N3CCC(C)CC3)o2)cc1	none
